Results published in the supplement of paper PMC13380429.

Tested on: Vero E6 infected with SARS-CoV-2
Test: inhibition of SARS-CoV-2 cytopathic effect; higher = more antiviral protection, active = above 15
Details: 48 h

Measured: inhibition of SARS-CoV-2 cytopathic effect

CCCCc1nc(C)c(CC(=S)N(C)C)c(=O)n1Cc1ccc(-c2ccccc2-c2nnn[nH]2)cc1 [fimasartan]
inactive: 1 nM 0.68% | 8.33 nM -0.83% | 100 nM -1.61% | 833.33 nM 1.46% | 10000 nM -0.45%

CCC(=O)N1CCOc2c(cc(-c3ccc(OC)c(OC)c3)cc2OC[C@H]2CCCN(C)C2)C1
inactive: 1 nM 1.79% | 8.33 nM 8.72% | 100 nM 0.95% | 833.33 nM 1.75% | 10000 nM 0.51%

CC1(C)S[C@@H]2[C@H](NC(=O)[C@H](C(=O)O)c3ccsc3)C(=O)N2[C@H]1C(=O)O [ticarcillin]
inactive: 1 nM -0.59% | 8.33 nM -1.04% | 100 nM -1.79% | 833.33 nM 0.92% | 10000 nM -2.66%

CCCc1cc(C(N)=S)ccn1 [protionamide]
inactive: 1 nM -1.61% | 8.33 nM 2.36% | 100 nM 1.7% | 833.33 nM 3.81% | 10000 nM -1.88%

CN1CCN(CCOc2cc(OC3CCOCC3)c3c(Nc4c(Cl)ccc5c4OCO5)ncnc3c2)CC1 [saracatinib]
inactive: 1 nM 0.37% | 8.33 nM -0.91% | 100 nM 0.04% | 833.33 nM -7% | 10000 nM -12.3%

CN1C(=O)OC(C)(C)C1=O [trimethadione]
inactive: 1 nM -3.89% | 8.33 nM -1.8% | 100 nM -2.46% | 833.33 nM -3.14% | 10000 nM -1.97%

Nc1ncnc2c1c(COc1cccc(Cl)c1)nn2C1CCOCC1
inactive: 1 nM -1.11% | 8.33 nM -0.68% | 100 nM -0.3% | 833.33 nM -1.57% | 10000 nM -0.4%

COc1cc(OCc2cccc(-c3ccccc3)c2C)cc(OC)c1CN1CCCC[C@H]1C(=O)O [PD1-PDL-inhibitor-1]
inactive: 1 nM -2.92% | 8.33 nM 1.37% | 100 nM 5.72% | 833.33 nM 0.14% | 10000 nM 0.4%

CO[C@H]1CC[C@H](N2C(=O)CNc3ncc(-c4ccc(C(C)(C)O)nc4)nc32)CC1
inactive: 1 nM 0.96% | 8.33 nM -0.05% | 100 nM 0.58% | 833.33 nM -3.48% | 10000 nM -14.6%

O=C(O)CCCc1c[nH]c2ccccc12 [3-indolebutyric-acid]
inactive: 1 nM -1.83% | 8.33 nM -1.26% | 100 nM 0.03% | 833.33 nM -3.61% | 10000 nM -2.44%

Cc1nc2n(c(=O)c1CCN1CCC(c3noc4cc(F)ccc34)CC1)CCCC2O (stereo not given) [paliperidone]
inactive: 1 nM -1.5% | 8.33 nM -3.74% | 100 nM -2.02% | 833.33 nM -3.59% | 10000 nM -4.1%

COc1cccc(OC)c1C(=O)N[C@@H]1C(=O)N2[C@@H]1SC(C)(C)[C@@H]2C(=O)O [methicillin]
inactive: 1 nM -3.39% | 8.33 nM 1.78% | 100 nM -1.39% | 833.33 nM -0.54% | 10000 nM 1.21%

CCOc1nc2cccc(C(=O)OCc3oc(=O)oc3C)c2n1Cc1ccc(-c2ccccc2-c2noc(=O)[nH]2)cc1 [azilsartan-medoxomil]
inactive: 1 nM 0.24% | 8.33 nM 1.14% | 100 nM 2.01% | 833.33 nM 1.93% | 10000 nM -0.28%

COc1ccc2[nH]c(-c3ccccc3)c(CCNC(C)=O)c2c1 [2-phenylmelatonin]
inactive: 1 nM 0.42% | 8.33 nM -1.88% | 100 nM 0.56% | 833.33 nM -2.59% | 10000 nM -0.4%

Cc1ccc(-c2nn(C(C)(C)CNC(=O)c3ncccc3C)c3ncnc(N)c23)cc1 [WEHI-345-analog]
inactive: 1 nM 0.48% | 8.33 nM 1.39% | 100 nM -0.26% | 833.33 nM 0.47% | 10000 nM -2.28%

CC(C)C[C@H](NC(=O)[C@H](CCCCN)NC(=O)[C@H](CCCNC(=N)N)NC(=O)[C@H](C)NC(=O)[C@H](CO)NC(=O)[C@H](CCCCN)NC(=O)[C@H](CCCNC(=N)N)NC(=O)[C@H](C)NC(=O)CNC(=O)[C@@H](NC(=O)[C@H](Cc1ccccc1)NC(=O)CNC(=O)CNC(=O)[C@@H](N)Cc1ccccc1)[C@@H](C)O)C(=O)N[C@@H](C)C(=O)N[C@@H](CC(N)=O)C(=O)N[C@@H](CCC(N)=O)C(=O)O [orphanin-fq]
inactive: 1 nM 1.63% | 8.33 nM -0.61% | 100 nM 0.09% | 833.33 nM 0.66% | 10000 nM 0.4%
